Source: PubChem BioAssay AID1903 (Southern Research Specialized Biocontainment Screening …, 2009)
Out of some 310,000 compounds screened, about 1,200 (0.39%) were called active. No rule for the calls is given here. Only a sample is shown. Results with a measured potency or affinity are listed apart.

target: Large T antigen (Simian virus 40) (UniProt P03070); assay: SV40 large T antigen inhibitors, biochemical (AID 1903); settings: SV40 large T antigen ATPase/helicase inhibition assay; at 20 µM; hits give high values
Sequence (P03070 whole entry, looked up): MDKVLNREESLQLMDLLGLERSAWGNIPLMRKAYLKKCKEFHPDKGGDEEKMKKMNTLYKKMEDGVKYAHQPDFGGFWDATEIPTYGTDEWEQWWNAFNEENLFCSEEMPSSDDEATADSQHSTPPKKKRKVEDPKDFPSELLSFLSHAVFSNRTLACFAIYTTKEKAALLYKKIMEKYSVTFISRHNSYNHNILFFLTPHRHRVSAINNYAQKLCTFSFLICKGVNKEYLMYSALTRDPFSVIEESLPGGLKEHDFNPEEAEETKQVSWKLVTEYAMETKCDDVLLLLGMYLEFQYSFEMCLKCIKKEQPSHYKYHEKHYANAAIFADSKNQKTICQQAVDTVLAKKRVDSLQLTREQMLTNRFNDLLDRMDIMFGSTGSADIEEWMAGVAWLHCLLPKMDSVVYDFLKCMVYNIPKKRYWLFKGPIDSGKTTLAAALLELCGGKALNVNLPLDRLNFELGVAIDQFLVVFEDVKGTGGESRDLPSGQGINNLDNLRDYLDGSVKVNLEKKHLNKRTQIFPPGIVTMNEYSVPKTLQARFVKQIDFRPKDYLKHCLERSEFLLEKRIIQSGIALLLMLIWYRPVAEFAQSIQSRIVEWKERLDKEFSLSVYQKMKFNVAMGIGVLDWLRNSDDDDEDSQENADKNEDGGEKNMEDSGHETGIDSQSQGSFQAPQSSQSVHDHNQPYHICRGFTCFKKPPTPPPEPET

inhibition, inactive:
CS(=O)(=O)N1CCc2cc(S(=O)(=O)N3CCCCC3)ccc21 11.4%
COc1ccc(C(C)=O)cc1COc1ccc(Cl)cc1Cl 1.32%
Cc1ccc(S(=O)(=O)N(CC(=O)Nc2cccnc2)c2cccc(Br)c2)cc1 14.9%
Oc1ccc(Nc2nc3ccccc3nc2Nc2ccc(O)cc2)cc1 35%
Cc1cc(C)nc(Nc2ccc(O)cc2)n1 45.6%
Cc1cc(C)nc(Nc2ccc(C(=O)O)cc2)n1 3.63%
Oc1ccc(Nc2nnc(-c3ccc(O)cc3)c3ccccc23)cc1 20.3%
O=C(OC1CCCCC1=O)c1cccc(S(=O)(=O)N2CCOCC2)c1 (configuration not stated) 1.22%
CC(=O)Nc1cccc(-c2csc(NCc3ccco3)n2)c1 13.3%
CCOC(=O)C1=C(C)Nc2nc(C)nn2C1c1cc(OC)ccc1OC (configuration not stated) 5.76%
Nc1cccc2c3c(oc12)CCCC3 4.56%
O=C(Nc1ccc(-c2ccc3nncn3n2)cc1)C1CCCC1 0.86%
CCC(C)N(C(=O)COC(=O)c1ccccc1SCC(=O)N1CCCC1)C1CCS(=O)(=O)C1 (configuration not stated) 1.39%
c1ccc(Cn2nnnc2CN2CCN(c3ncccn3)CC2)cc1 0.78%
CCCc1cc(C(N)=O)c(NC(=O)c2cc(C)on2)s1 8.78%
Cc1csc(C(=O)NCC(=O)NNC(=O)c2cccc(Cl)c2)c1 0.72%
CCn1nc(C(=O)Nc2nc3ccc(C)cc3s2)c2ccccc2c1=O 0.39%
COc1cc(/C=N/NC(=O)CC(=O)NC2CCCCC2)ccc1O 26.4%
COc1cc(/C=N/NC(=O)C2c3ccccc3Oc3ccccc32)ccc1O 13.3%
COc1cc(/C=N/NC(=O)NC23CC4CC(CC(C4)C2)C3)ccc1O 26.5%
COc1cc(/C=N/NC(=O)NC2CCCCC2)cc(OC)c1O 31.1%
COc1ccc(C(CNC(=O)c2ccc(S(=O)(=O)Nc3ccc(F)cc3)cc2)N(C)C)cc1 (configuration not stated) -1%
CC(=O)Nc1ccc(S(=O)(=O)NCCC(=O)OCC(=O)N2CCN(C(=O)c3ccco3)CC2)cc1 2.76%
COc1ccc(OC)c(-c2csc3nnc(SCC(=O)Nc4ccc(NC(C)=O)cc4)n23)c1 3.77%
C=CCC(C(=O)NC(C)c1ccccc1)C(=O)NC(C)c1ccccc1 (configuration not stated) 0.99%
CCOc1cc(NC(=O)c2ccccn2)c(OCC)cc1NC(=O)c1ccccc1 8.84%
CCOc1cc(N2C(=O)CC3CS(=O)(=O)CC32)c(OCC)cc1NC(=O)c1ccccc1 (configuration not stated) -8.08%
CCCSc1nnc(N)s1 14.6%
CCN1C(=O)c2ccccc2Sc2ccc(C(=O)NCCC(C)C)cc21 18.1%
CCOC(=O)C1CCCN(S(=O)(=O)Cc2ccc(Cl)cc2)C1 (configuration not stated) 5.43%
Cc1ccc(NC(=O)C(=O)NN)cc1 4.15%
NNC(=O)C(=O)Nc1ccc(Cl)c(Cl)c1 4.78%
Cc1ccc(N=C2C(=O)Nc3ccc(Br)cc32)cc1 4.2%
COC(=O)CN1C(=O)C(C)(C)Oc2ccc(C(=O)Nc3ccccc3F)cc21 -0.69%
O=[N+]([O-])c1cc(/C=N\Nc2nc(-c3ccccc3)cs2)ccc1O 14.1%
Cc1csc(N/N=C/c2ccc([N+](=O)[O-])cc2)n1 12%
O=C(c1ccc2c(c1)OCCO2)C1CCN(S(=O)(=O)c2ccc(F)cc2)CC1 0.84%
S=c1[nH]nc(-c2cc(-c3ccccc3)n[nH]2)n1/N=C/c1cccs1 10.5%
Fc1ccc(-c2n[nH]c(=S)n2/N=C/c2c[nH]c3ccccc23)cc1 1.41%
Cc1cc(C)n(/N=C/c2c[nH]c3ccccc23)c(=O)c1 0.69%
Cc1nnc(C)n1/N=C/c1cccs1 13.5%
CCCCn1c(O)c(N=NC(=O)c2ccccc2NS(=O)(=O)c2cccs2)c2ccccc21 14.3%
O=c1ccc(S(=O)(=O)N2CCC(Cc3ccccc3)CC2)c[nH]1 7.63%
CN(CCNC(=O)CCNC(=O)Cn1ccc2ccccc2c1=O)Cc1ccccc1 15.1%
Nc1nc(SCc2cccc([N+](=O)[O-])c2)n[nH]1 4.99%
CCn1c(SCC(=O)c2ccc(C)cc2)nnc1-c1ccncc1 3.96%
CCn1c(SCC(=O)C(C)(C)C)nnc1-c1ccccc1OC -1.72%
C=CCn1c(SCC(=O)Nc2ccc(C(=O)O)cc2)nnc1-c1cccnc1 8.53%
C=CCn1c(SCC(=O)c2ccc(OC)cc2)nnc1-c1cc2cccc(OC)c2o1 6.55%
CCn1c(SCC(=O)OC)nnc1-c1ccc(C)cc1 22.5%
C=CCn1c(SCC(=O)NC2CCCC2)nnc1-c1cccnc1 3.08%
C=CCn1c(SCC(=O)Nc2ccc3c(c2)OCO3)nnc1-c1ccccc1OC 1.62%
CCn1c(SCC(=O)O)nnc1-c1ccccc1OC 1.77%
O=C1OCc2cc(NC(=O)C3CCCCC3)ccc21 2.69%
COc1cccc(-c2cc(CC3(O)CCN(CCCc4ccccc4)CC3)on2)c1 8.74%
Cc1ccc(S(=O)(=O)N2CCN(S(=O)(=O)N(C)C)CC2)c(C)c1 3.46%
COc1ccc(-n2c(C)cc(-c3csc(NC(=O)c4ccc(S(=O)(=O)N(C)C)cc4)n3)c2C)cc1 11.5%
Cc1c(CC(=O)NCCCC(=O)O)c(=O)oc2cc3oc4c(c3cc12)CCCC4 10%
CC(C)CCNC(=O)C1CC(=O)N(C2CCCC2)C1 (configuration not stated) -3.66%
S=C(NCC1CCCO1)Nc1ccc(Cl)c(Cl)c1 (configuration not stated) 13.5%
Cc1ccc(CCN2CC(C(=O)NCCCN3CCN(C)CC3)CC2=O)cc1 (configuration not stated) 3.28%
c1ccc(-n2nnnc2-n2nnc3ccccc32)cc1 9.04%
